Source: PubChem (National Center for Advancing Translational Sciences (NCATS))
Most compounds without a hit are left out; they make up all but 1.7% or so of the library.
p53ts 32C kill – qHTS Screen for Compounds that Selectively Target Cancer Cells with p53 Mutations: Cytotoxicity of p53ts Cells at the Permissive Temperature; AID 924, 2007; H1299-p53A138V at 32C, ATP luminescence viability, 24 h; 130,000 tested, 0.93% active; Potency, µM (titrated, usually from 46.1 µM), without a hit: top-dose activity change, negative = cytotoxicity, usual class: cytotoxic;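 further: 0% = DMSO and -100% = full killing by reference compound; nearly all actives have a fitted effect of over 55% in size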
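ATP-content luminescence (ATPlite) read-out after 24 h compound exposure at 32C in H1299-p53A138V cells (600/well). Tested up to 46 uM. Normalized to DMSO (0%) and 100 uM tamoxifen (100% killing); Hill-fit AC50.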
IkB sig inh – IkB Signaling | ABC-DLBCL IkBa-CBG/CBR dual luciferase ratio, 4 h; response scale: scaled: untreated 0%, proteasome inhibitor 100% | Potency, µM (titrated, usually from 57.1 µM), inactives show at the top dose IkBa stabilization activation | 110,000 tested, 0.04% active; active means well fitted curve in the direction sought with a large enough effect in the signal ratio, not every such curve was filed as active; inconclusive means small, poorly fitted or top-dose-only effect, or a change in a side signal; the % refers to the signal ratio;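 further: the direction sought is a rising ratio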
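Curves were fitted separately to fusion (green), unfused (red) and ratio luminescence, then classed by r2, magnitude and activity. Cells: OCI-Ly3, 4 h compound plus doxycycline at 37C; 10 uM MG-132 defined full response.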
p53ts 39C tox – qHTS Screen for Compounds that Selectively Target Cancer Cells with p53 Mutations: Cytotoxicity of p53ts Cells at the Nonpermissive Temperature; H1299-p53A138V viability at 39C, ATP luminescence, 24 h; Potency, µM (series often up to 46.1 µM), for inactives: top-dose activity change, negative = cell killing, actives largely listed as cytotoxic; 130,000 tested, 1.5% active; further: on the % scale 0 is the no-effect control and ±100 the full control effect; nearly all actives have a fitted effect of over 55% in size
Peg3 imprint – qHTS Assay for Compounds that Induce Erasure of Genomic Imprints; mouse ES Peg3-LacZ reporter, beta-gal luminescence, 40 h; Potency, µM (highest dose often 60.7 µM), for inactives: top-dose activity change, positive = activation, usual class: activators; 110,000 tested, 0.02% active; AID 1948, 2009
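Readout: BetaGlo luminescence (5 min, room temp) for LacZ from the normally silent maternal Peg3 allele in female Peg3LacZ-Neo ES cells. Cells 300/well, 40 h, 37C, 5% CO2. Data normalized per plate to negative controls.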
An asterisk follows results filed as active; ! = not active in a repeat; [ ] = remark or other dose. Unless noted, the call rests on the fitted dose curve; in most records, active means well fitted curve in the direction sought with a large enough effect; inconclusive means small, poorly fitted or top-dose-only effect, or another doubt; inactive means no such curve, though single readings can be large; an effect the other way counts as inactive or inconclusive. Potency means the concentration at half of the fitted maximal effect.

For Cn1c(-c2nc(-c3ccccc3)cs2)nc2ccccc21 the results were p53ts 32C kill inconclusive, p53ts 39C tox inconclusive and Peg3 imprint 12.6%.
For CCCC[C@@H]1C[C@H]1[C@@H](NP(=O)(c1ccccc1)c1ccccc1)c1ccccc1OC the results were p53ts 32C kill inconclusive, p53ts 39C tox 25.1µM* and Peg3 imprint -23.1%.
`CCCCCCCCCCCCCCC1CO1` (centres undefined) gave p53ts 32C kill 4.9%[1.84 µM], IkB sig inh 0.4%, p53ts 39C tox -0.1% and Peg3 imprint -5.0%.
Screening CCN(CC)S(=O)(=O)c1ccc(NC(=O)c2ccccn2)cc1 returned p53ts 32C kill 10.9%, IkB sig inh 1.2%, p53ts 39C tox -11.8% and Peg3 imprint -70.8%.
Cc1c(C(=O)Nc2ccc(-c3nnc4n3CCCCC4)cc2)oc2c1ccc1ccccc12 was read as p53ts 32C kill 1µM* and p53ts 39C tox -24.5%.
For CN(C)CCn1c(CO)nc2c1c(=O)n(C)c(=O)n2C the results were p53ts 32C kill 7.8%[9.22 µM], IkB sig inh -0.3%[11.4 µM], p53ts 39C tox -0.2%[9.22 µM] and Peg3 imprint -10.6%[10.9 µM].
Screening CCOC(=O)c1sc(NC(=O)c2cc3nc(-c4ccccc4)cc(C(F)(F)F)n3n2)c(C(=O)OCC)c1C returned p53ts 32C kill -3.9%, IkB sig inh -0.5%, p53ts 39C tox 14.8% and Peg3 imprint 6.3%[10.9 µM].
Screening C[C@@H]1/C=C\CC(=O)OC[C@H](C)C(=O)N[C@@H](Cc2ccccc2)C(=O)OC1 returned p53ts 32C kill -8.6%[9.22 µM] and p53ts 39C tox -0.5%[9.22 µM].
CCOc1c(Br)cc(C2CC(=O)Nc3cc4c(cc32)OCO4)cc1OC (centres undefined) was read as p53ts 32C kill 21.8%, IkB sig inh inconclusive, p53ts 39C tox -23.5% and Peg3 imprint -26.1%[10.9 µM].
`CCn1c(=O)cc(SCC(=O)NCc2ccc(F)cc2Cl)c2ccccc21` gave p53ts 32C kill -0.7%, IkB sig inh inconclusive, p53ts 39C tox -15.9% and Peg3 imprint -7.0%[10.9 µM].
For CN(CCc1ccc(Cl)c(Cl)c1)CCN1CCCCCC1 the results were p53ts 32C kill inconclusive, IkB sig inh -0.3%, p53ts 39C tox 15.8µM* and Peg3 imprint -22.3%.
CCN(CC)CC[n+]1ccc2c(C)c3[nH]c4ccccc4c3c(C)c2c1 was read as p53ts 32C kill 19.5%[9.22 µM], IkB sig inh 1.9%[11.4 µM], p53ts 39C tox 0.2%[9.22 µM] and Peg3 imprint -20.7%[10.9 µM].
For CCN(CC)S(=O)(=O)c1nnc(NC(=O)COc2ccccc2)s1 the results were p53ts 32C kill -4.0%, IkB sig inh -0.8%, p53ts 39C tox -4.6% and Peg3 imprint -5.9%[10.9 µM].
`CCC(CO)Nc1ncnc2c1cnn2-c1ccc(C)cc1` (centres undefined) gave p53ts 32C kill inconclusive, IkB sig inh inconclusive, p53ts 39C tox 15.8µM* and Peg3 imprint -12.8%[10.9 µM].
COc1ccc(-c2cc(=O)c3cc(OC)ccc3o2)cc1 was read as p53ts 32C kill inconclusive, p53ts 39C tox inconclusive and Peg3 imprint 25.3%.
For CCOc1ccccc1NC(=O)c1ccc2c(Cl)c3c(nc2c1)CCC3 the results were p53ts 32C kill inconclusive, IkB sig inh inconclusive, p53ts 39C tox 3.98µM* and Peg3 imprint -12.2%[10.9 µM].
`C=CCN1CCc2c(cc(O)c(O)c2Cl)[C@H](c2ccccc2)C1` gave p53ts 32C kill -18.0%, IkB sig inh 3.4% and p53ts 39C tox -13.2%.
Screening Cc1oc(-c2ccc(Cl)cc2)nc1Cn1c(=O)cc(-c2ccccc2)c2c(C)nn(C)c21 returned p53ts 32C kill 8.5%, IkB sig inh -1.3%, p53ts 39C tox 1.3% and Peg3 imprint -9.7%[10.9 µM].
Screening Cc1cccc(C)c1NC(=O)c1cc2sccc2n1Cc1ccc(F)cc1 returned p53ts 32C kill -17.2%, IkB sig inh 0.8%, p53ts 39C tox 12.6µM* and Peg3 imprint 11.6%[10.9 µM].
CN(C)CCCN1c2ccccc2Sc2ccc(Cl)cc21 was read as p53ts 32C kill inconclusive, IkB sig inh 2.9%[25.6 µM], p53ts 39C tox 10µM*! and Peg3 imprint -12.6%.
Screening O=c1cc(-c2cccc(O)c2)oc2cc(O)ccc12 returned p53ts 32C kill -14.9%, IkB sig inh -1.1%[11.4 µM], p53ts 39C tox -22.4% and Peg3 imprint -35.6%.
Screening COc1ccc2nc(NC(=O)c3nc(S(=O)(=O)Cc4ccccc4F)ncc3Cl)sc2c1 returned p53ts 32C kill inconclusive, IkB sig inh -0.5%, p53ts 39C tox 3.98µM* and Peg3 imprint -40.1%[10.9 µM].
`COc1cccc(C(=O)Nc2ccc(NC(=O)C(C)(C)C)cn2)c1` gave p53ts 32C kill 3.98µM*, IkB sig inh 1.6%, p53ts 39C tox 3.16µM* and Peg3 imprint -82.7%.
For CC1CCc2noc(NC(=O)c3ccccc3[N+](=O)[O-])c2C1 (centres undefined) the results were p53ts 32C kill 2.7%, IkB sig inh inconclusive, p53ts 39C tox -5.6% and Peg3 imprint -3.0%[10.9 µM].
Cc1ccccc1C(=O)Nc1cccc(NC(=O)c2ccc(C(C)(C)C)cc2)c1 was read as p53ts 32C kill 10µM*, IkB sig inh 17.0%, p53ts 39C tox 12.6µM* and Peg3 imprint -23.8%[10.9 µM].
Nc1nc2c(s1)CCc1c-2cnn1-c1ccccc1 was read as p53ts 32C kill 12.6µM*, IkB sig inh inconclusive, p53ts 39C tox 10µM* and Peg3 imprint -71.9%.
For CC1=C(c2ccc(C)c(C)c2)S(=O)(=O)N=C1N1CCC(C(=O)NCCc2ccc(Cl)cc2)CC1 the results were p53ts 32C kill inconclusive, IkB sig inh -0.4%, p53ts 39C tox 12.6µM* and Peg3 imprint -2.1%[10.9 µM].
`Cc1cc(OCCCSc2nc(-c3ccc(C(C)(C)C)cc3)nc3cc(=O)[nH]n23)ccc1Cl` gave p53ts 32C kill 29.7%, IkB sig inh 3.6%, p53ts 39C tox 15.8µM* and Peg3 imprint -9.5%[10.9 µM].
For CC(C)(C)c1ccc(C(=O)Nc2ccc(C(=O)OCc3cc(=O)n4ccsc4n3)cc2)cc1 the results were p53ts 32C kill 15.8µM*, IkB sig inh inconclusive, p53ts 39C tox 15.8µM* and Peg3 imprint -9.1%[10.9 µM].
`CC1CCCCN1CCCNC(=O)CN1C(=O)c2cccnc2Oc2ccccc21` (centres undefined) gave p53ts 32C kill -0.7%.
Screening CCCN(CCC)C(=O)CSc1nc2sc3c(c2c(=O)n1-c1ccccc1)CCN(C(C)=O)C3 returned p53ts 32C kill 26.6%, IkB sig inh 4.7%, p53ts 39C tox 7.9% and Peg3 imprint 22.4%[10.9 µM].
For c1ccc(C2=Nn3c(nnc3-c3n[nH]c4c3CCC4)SC2)cc1 the results were p53ts 32C kill 9.5%, IkB sig inh 18.4%, p53ts 39C tox -17.1% and Peg3 imprint -8.1%.
CC1CCC2C(=O)OC(CO)CN2C1c1ccc(Br)cc1 (centres undefined) was read as p53ts 32C kill 2.2%[9.22 µM] and p53ts 39C tox 12.2%[9.22 µM].
Screening OCCN1CCN(CCCN2c3ccccc3Sc3ccc(Cl)cc32)CC1 returned p53ts 32C kill 15.8µM*!, IkB sig inh 3.7%[25.6 µM], p53ts 39C tox 10µM*! and Peg3 imprint -21.4%.
Screening CCOCc1cc(CN2CCN(c3ccccc3OC)CC2)c(O)c2ncccc12 returned p53ts 32C kill 5.2%, IkB sig inh 1.9%, p53ts 39C tox 20µM* and Peg3 imprint 25.2%[10.9 µM].
